# Data taken from ChEMBL document CHEMBL1961873, “Compounds: GSK PKIS; Assays: Nanosyn kinase panel” (2012).
# Tests used:
# [1] = target: Sphingosine kinase 1 (Homo sapiens) (UniProt Q9NYA1); conditions: at 1 µM;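 further: mean SPHK1 inhibition value reported from the GSK PKIS kinase panel screen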
# [2] = target: T1, Sphingosine kinase 2 (Homo sapiens) (UniProt Q9NRA0); conditions: at 0.1 µM
# T1 sequence (whole entry): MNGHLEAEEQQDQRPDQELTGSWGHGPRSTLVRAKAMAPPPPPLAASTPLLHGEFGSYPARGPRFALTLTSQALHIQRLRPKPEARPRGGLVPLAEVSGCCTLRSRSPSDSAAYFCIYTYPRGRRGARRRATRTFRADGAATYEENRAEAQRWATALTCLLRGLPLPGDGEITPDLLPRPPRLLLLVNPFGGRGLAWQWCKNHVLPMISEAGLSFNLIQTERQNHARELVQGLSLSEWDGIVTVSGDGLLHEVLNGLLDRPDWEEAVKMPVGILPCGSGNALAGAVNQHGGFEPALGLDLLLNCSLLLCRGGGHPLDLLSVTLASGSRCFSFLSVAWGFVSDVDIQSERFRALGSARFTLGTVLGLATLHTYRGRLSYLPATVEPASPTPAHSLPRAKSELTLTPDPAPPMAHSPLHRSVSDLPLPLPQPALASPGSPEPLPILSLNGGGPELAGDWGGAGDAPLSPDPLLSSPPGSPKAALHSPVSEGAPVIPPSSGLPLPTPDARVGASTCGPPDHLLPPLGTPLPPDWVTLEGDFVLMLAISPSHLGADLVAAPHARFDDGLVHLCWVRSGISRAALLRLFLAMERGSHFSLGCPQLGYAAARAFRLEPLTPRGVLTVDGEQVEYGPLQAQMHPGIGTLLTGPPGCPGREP
# [3] = target: T1, Sphingosine kinase 2 (Homo sapiens); conditions: at 1 µM
# [4] = target: Casein kinase II subunit alpha (Homo sapiens) (UniProt P68400); conditions: at 0.1 µM
# [5] = target: Casein kinase II subunit alpha (Homo sapiens) (UniProt P68400); conditions: at 1 µM
# [6] = target: T2, Inhibitor of nuclear factor kappa-B kinase subunit alpha (Homo sapiens) (UniProt O15111); conditions: at 0.1 µM
# T2 sequence (whole entry): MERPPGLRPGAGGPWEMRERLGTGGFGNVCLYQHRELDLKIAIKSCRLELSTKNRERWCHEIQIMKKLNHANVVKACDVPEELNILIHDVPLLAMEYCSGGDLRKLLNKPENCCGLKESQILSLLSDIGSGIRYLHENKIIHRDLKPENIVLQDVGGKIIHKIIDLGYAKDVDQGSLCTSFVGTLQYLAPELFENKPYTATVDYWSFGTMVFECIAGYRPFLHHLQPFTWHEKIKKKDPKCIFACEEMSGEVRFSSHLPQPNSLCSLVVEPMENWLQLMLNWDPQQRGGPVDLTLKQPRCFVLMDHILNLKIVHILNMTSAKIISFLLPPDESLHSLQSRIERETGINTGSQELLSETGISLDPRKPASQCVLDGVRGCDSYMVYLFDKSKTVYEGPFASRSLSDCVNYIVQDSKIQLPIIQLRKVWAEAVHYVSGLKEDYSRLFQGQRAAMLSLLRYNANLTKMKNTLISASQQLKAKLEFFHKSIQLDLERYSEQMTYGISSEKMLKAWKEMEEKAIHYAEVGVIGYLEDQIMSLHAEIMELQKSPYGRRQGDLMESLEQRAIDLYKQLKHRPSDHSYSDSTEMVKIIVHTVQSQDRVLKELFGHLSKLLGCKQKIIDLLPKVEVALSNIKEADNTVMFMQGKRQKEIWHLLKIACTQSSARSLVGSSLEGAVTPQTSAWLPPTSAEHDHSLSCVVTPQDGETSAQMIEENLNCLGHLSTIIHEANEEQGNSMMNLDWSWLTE
# [7] = target: T2, Inhibitor of nuclear factor kappa-B kinase subunit alpha (Homo sapiens); conditions: at 1 µM
# [8] = target: T3, Inhibitor of nuclear factor kappa-B kinase subunit beta (Homo sapiens) (UniProt O14920); conditions: at 0.1 µM
# T3 sequence (whole entry): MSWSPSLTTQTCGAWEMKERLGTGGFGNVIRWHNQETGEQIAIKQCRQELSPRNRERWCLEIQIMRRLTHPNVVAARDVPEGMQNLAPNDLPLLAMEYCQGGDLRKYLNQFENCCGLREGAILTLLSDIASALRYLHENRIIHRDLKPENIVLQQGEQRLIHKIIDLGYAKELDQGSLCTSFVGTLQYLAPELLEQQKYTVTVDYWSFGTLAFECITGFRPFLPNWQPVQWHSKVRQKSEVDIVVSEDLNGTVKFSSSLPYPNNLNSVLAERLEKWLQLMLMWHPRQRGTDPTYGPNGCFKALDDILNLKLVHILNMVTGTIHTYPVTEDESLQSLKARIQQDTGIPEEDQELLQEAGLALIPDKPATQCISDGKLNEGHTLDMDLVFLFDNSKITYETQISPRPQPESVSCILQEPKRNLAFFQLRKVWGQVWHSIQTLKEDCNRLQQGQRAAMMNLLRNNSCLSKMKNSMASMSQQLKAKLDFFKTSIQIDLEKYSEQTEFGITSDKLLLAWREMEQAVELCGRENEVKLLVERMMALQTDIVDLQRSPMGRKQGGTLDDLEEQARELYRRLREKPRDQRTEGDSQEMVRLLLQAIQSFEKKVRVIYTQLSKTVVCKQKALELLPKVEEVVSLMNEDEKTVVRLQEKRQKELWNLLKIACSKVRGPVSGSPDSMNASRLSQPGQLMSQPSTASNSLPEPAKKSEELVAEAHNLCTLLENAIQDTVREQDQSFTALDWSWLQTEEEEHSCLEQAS
# [9] = target: T3, Inhibitor of nuclear factor kappa-B kinase subunit beta (Homo sapiens); conditions: at 1 µM
# [10] = target: T4, Inhibitor of nuclear factor kappa-B kinase subunit epsilon (Homo sapiens) (UniProt Q14164); conditions: at 0.1 µM
# T4 sequence (whole entry): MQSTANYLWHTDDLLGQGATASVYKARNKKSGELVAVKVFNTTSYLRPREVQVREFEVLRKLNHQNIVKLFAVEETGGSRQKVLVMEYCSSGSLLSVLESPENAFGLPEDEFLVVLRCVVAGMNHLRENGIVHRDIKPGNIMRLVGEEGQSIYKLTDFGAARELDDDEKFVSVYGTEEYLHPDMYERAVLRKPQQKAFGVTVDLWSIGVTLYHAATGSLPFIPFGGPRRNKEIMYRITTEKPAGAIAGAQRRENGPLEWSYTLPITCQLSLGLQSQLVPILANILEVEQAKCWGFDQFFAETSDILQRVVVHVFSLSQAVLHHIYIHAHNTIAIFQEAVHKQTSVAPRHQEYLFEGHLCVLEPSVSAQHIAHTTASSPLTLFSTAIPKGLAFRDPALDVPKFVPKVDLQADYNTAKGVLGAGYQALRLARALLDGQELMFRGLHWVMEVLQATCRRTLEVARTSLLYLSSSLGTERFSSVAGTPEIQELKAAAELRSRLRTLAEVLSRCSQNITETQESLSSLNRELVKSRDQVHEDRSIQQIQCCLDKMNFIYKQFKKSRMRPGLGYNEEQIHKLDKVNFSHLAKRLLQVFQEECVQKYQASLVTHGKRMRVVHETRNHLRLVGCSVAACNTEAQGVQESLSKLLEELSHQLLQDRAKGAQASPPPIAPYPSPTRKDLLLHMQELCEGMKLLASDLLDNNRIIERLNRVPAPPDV
# [11] = target: T4, Inhibitor of nuclear factor kappa-B kinase subunit epsilon (Homo sapiens); conditions: at 1 µM
# [12] = target: T5, Serine/threonine-protein kinase Nek1 (Homo sapiens) (UniProt Q96PY6); conditions: at 0.1 µM
# T5 sequence (whole entry): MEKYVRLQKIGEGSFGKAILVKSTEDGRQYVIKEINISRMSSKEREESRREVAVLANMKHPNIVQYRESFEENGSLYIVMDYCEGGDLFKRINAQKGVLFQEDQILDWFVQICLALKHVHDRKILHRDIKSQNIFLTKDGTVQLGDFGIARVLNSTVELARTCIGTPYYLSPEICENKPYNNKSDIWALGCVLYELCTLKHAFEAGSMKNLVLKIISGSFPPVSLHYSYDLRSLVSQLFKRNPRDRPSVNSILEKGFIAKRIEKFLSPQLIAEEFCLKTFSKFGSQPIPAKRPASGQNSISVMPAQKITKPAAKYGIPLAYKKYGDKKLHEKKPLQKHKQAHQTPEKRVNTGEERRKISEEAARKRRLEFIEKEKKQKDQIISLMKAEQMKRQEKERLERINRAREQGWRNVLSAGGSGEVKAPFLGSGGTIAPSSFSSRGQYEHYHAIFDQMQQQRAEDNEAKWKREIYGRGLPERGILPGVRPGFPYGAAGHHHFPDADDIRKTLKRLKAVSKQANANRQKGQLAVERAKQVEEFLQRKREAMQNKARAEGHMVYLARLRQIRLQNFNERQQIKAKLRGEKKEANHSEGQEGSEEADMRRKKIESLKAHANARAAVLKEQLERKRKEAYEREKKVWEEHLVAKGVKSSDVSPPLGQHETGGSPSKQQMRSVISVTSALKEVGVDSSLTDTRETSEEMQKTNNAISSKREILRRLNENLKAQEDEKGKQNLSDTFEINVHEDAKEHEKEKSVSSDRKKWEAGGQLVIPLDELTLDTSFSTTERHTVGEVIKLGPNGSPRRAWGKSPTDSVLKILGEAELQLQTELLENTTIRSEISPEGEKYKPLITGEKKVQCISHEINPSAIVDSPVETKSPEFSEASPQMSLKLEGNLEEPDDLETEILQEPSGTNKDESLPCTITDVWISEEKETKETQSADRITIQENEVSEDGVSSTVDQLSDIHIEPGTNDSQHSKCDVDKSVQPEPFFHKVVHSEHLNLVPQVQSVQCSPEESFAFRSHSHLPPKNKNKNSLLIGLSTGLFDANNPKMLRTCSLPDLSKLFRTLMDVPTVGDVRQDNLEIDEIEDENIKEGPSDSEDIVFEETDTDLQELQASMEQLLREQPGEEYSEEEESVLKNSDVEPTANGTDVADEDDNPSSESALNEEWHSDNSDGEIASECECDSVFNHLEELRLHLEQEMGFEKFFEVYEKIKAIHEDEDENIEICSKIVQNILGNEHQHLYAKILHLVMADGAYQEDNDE
# [13] = target: T5, Serine/threonine-protein kinase Nek1 (Homo sapiens); conditions: at 1 µM
# [14] = target: T6, Serine/threonine-protein kinase Nek2 (Homo sapiens) (UniProt P51955); conditions: at 0.1 µM
# T6 sequence (whole entry): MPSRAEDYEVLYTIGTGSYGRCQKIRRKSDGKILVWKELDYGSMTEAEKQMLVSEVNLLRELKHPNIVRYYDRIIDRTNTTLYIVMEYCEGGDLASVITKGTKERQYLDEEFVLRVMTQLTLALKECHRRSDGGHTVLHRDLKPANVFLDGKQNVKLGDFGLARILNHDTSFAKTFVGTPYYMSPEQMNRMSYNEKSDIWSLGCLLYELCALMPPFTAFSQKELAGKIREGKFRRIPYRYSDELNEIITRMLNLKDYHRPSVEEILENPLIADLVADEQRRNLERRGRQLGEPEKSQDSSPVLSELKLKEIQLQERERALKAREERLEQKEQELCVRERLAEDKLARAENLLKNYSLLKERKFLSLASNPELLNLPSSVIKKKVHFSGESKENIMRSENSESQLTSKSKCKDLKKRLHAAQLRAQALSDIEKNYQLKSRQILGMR
# [15] = target: T6, Serine/threonine-protein kinase Nek2 (Homo sapiens); conditions: at 1 µM
# [16] = target: Serine/threonine-protein kinase Nek6 (Homo sapiens) (UniProt Q9HC98); conditions: at 0.1 µM
# [17] = target: Serine/threonine-protein kinase Nek6 (Homo sapiens) (UniProt Q9HC98); conditions: at 1 µM
# [18] = target: Serine/threonine-protein kinase Nek7 (Homo sapiens) (UniProt Q8TDX7); conditions: at 0.1 µM
# [19] = target: Serine/threonine-protein kinase Nek7 (Homo sapiens) (UniProt Q8TDX7); conditions: at 1 µM
# [20] = target: T7, Serine/threonine-protein kinase Nek9 (Homo sapiens) (UniProt Q8TD19); conditions: at 0.1 µM;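 further: reported value is the mean percent inhibition of NEK9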
# T7 sequence (whole entry): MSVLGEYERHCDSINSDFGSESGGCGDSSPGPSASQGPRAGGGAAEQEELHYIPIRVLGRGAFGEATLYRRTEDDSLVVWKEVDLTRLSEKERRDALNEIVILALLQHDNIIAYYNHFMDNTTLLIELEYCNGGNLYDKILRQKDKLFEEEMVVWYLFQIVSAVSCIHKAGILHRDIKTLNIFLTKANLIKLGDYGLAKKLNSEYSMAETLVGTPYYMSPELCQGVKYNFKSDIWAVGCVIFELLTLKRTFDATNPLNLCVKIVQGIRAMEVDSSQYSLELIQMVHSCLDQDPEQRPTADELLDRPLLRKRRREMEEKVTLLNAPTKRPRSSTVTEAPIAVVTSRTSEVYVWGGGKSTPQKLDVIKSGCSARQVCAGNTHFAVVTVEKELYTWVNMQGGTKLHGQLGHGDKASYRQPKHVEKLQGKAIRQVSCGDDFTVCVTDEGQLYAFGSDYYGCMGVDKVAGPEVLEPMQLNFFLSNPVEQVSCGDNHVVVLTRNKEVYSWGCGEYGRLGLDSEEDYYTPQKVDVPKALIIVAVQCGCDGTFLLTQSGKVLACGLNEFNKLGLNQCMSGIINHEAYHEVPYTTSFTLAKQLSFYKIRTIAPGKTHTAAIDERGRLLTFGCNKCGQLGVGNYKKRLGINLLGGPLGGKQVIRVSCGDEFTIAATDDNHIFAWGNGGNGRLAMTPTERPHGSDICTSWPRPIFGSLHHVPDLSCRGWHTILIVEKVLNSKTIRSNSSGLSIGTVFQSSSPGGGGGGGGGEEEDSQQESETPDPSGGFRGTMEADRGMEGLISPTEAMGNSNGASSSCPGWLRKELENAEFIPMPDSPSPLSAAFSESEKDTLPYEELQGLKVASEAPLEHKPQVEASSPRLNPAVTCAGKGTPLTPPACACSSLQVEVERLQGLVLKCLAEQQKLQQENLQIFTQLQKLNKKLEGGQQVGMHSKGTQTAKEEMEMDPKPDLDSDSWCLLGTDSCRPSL
# Chain of Serine/threonine-protein kinase Nek6 (Homo sapiens) (Q9HC98 whole entry): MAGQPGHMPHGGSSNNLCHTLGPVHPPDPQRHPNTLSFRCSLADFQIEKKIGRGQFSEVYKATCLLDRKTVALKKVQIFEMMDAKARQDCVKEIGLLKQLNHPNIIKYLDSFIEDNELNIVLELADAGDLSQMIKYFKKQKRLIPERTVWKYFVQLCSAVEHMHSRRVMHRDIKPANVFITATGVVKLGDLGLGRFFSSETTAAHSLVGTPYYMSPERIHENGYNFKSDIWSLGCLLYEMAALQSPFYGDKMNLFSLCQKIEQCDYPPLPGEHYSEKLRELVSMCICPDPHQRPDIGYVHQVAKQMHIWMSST
# Chain of Casein kinase II subunit alpha (Homo sapiens) (P68400 whole entry, looked up): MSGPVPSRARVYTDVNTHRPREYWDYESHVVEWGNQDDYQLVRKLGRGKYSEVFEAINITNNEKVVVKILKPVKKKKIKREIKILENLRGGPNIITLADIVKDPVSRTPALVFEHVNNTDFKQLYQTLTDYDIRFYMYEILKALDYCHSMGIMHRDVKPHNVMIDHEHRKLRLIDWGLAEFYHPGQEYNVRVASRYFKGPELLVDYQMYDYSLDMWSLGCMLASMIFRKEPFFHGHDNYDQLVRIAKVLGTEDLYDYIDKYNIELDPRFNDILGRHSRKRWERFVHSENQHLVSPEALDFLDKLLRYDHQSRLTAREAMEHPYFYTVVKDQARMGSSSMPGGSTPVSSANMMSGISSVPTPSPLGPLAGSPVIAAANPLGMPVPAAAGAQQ
# Chain of Serine/threonine-protein kinase Nek7 (Homo sapiens) (Q8TDX7 whole entry, looked up): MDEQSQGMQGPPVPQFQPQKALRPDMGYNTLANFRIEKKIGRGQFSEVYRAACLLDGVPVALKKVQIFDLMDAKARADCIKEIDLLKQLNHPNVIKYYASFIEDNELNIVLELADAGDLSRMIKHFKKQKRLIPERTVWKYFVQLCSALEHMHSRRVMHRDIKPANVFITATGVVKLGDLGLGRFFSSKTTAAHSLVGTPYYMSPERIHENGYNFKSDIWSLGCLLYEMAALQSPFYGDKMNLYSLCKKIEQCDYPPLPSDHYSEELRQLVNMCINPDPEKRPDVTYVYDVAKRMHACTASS
# Chain of Sphingosine kinase 1 (Homo sapiens) (Q9NYA1 whole entry): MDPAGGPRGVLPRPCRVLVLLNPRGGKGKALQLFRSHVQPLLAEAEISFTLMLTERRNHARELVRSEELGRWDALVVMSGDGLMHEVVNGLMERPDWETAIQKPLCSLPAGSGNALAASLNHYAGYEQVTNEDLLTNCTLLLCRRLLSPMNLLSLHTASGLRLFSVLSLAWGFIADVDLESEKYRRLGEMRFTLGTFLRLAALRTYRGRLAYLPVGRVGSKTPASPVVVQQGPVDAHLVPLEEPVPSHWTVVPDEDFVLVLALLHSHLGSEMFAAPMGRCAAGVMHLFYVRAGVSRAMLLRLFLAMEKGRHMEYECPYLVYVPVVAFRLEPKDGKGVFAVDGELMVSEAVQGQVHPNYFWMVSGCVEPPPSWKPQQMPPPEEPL
smiles,measurement,setting,value
COc1cc2ncnc(Nc3ccc4c(cnn4Cc4ccccc4)c3)c2cc1OC,inhibition,[1],2.19%
same,inhibition,[2],0.07%
same,inhibition,[3],0.14%
same,inhibition,[4],-5.08%
same,inhibition,[5],4.31%
same,inhibition,[6],2.23%
same,inhibition,[7],8.23%
same,inhibition,[8],3.63%
same,inhibition,[9],3.81%
same,inhibition,[10],2.69%
same,inhibition,[11],4.31%
same,inhibition,[12],1.6%
same,inhibition,[13],0.76%
same,inhibition,[14],2.52%
same,inhibition,[15],-2.69%
same,inhibition,[16],9.32%
same,inhibition,[17],3.49%
same,inhibition,[18],0.26%
same,inhibition,[19],6.18%
same,inhibition,[20],6.67%
